Each structure is given as a SMILES string. Several values for one entry are separate records, joined by “and”; a condition that tells them apart may be missing. Identical values can stand only once. Results filed as inconclusive are left out. Entries that show only a call come without a potency. A structure can be active in one record and inactive in another. Activity calls are given as the source filed them. Calls follow the shape of the dose curve; as a rule, active = well fitted curve in the direction sought with a large enough effect in the repeat runs; inconclusive = weak or mixed curves; inactive = no such curve, though single readings can be large; an effect the other way counts as inactive or inconclusive.
Also: nearly all actives have a fitted effect of over 50% in size.

Chain of Cytochrome P450 3A4 (Homo sapiens) (P08684 whole entry, looked up): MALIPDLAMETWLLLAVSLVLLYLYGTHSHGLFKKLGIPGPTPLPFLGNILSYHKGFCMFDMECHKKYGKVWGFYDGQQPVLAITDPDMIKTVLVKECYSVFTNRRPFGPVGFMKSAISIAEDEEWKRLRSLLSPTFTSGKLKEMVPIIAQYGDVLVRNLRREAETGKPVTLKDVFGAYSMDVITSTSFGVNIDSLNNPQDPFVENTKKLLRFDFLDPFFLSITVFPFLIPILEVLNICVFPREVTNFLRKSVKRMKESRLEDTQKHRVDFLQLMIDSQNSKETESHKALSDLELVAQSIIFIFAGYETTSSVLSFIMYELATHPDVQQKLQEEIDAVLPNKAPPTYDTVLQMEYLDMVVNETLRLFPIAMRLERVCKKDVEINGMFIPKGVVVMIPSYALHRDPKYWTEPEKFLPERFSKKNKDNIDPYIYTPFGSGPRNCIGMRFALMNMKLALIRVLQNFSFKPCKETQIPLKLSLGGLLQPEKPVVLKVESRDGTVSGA
Chain of Voltage-gated inwardly rectifying potassium channel KCNH2 (Homo sapiens) (Q12809 whole entry, looked up): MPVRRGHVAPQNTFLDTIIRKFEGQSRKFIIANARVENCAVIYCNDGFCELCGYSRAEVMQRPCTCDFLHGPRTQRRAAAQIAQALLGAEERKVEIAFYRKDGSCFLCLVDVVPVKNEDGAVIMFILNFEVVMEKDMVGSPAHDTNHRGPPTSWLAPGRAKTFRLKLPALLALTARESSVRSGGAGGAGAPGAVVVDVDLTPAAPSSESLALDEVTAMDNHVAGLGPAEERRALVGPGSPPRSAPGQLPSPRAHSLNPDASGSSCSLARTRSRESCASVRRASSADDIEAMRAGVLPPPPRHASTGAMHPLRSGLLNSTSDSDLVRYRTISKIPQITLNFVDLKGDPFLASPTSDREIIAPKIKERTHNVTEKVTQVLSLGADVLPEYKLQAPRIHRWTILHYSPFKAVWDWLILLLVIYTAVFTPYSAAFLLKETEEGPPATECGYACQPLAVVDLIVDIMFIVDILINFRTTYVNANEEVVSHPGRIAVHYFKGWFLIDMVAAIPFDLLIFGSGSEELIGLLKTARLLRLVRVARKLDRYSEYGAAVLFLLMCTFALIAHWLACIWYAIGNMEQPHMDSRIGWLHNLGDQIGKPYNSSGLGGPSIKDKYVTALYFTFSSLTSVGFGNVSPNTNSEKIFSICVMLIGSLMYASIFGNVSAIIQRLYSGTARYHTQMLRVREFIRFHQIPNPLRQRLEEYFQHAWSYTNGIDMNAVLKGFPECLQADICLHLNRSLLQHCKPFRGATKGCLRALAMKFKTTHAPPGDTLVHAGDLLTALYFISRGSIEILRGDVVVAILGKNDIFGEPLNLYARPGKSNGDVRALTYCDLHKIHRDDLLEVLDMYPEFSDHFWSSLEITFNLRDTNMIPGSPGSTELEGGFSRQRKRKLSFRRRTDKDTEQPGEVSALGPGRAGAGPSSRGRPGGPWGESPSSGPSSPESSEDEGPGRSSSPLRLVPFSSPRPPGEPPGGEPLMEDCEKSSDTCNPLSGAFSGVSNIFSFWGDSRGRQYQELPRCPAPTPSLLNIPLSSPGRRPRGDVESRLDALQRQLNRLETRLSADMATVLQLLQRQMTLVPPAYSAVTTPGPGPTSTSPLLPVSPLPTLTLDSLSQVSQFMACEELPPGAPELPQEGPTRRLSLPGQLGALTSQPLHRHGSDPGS

The target in one assay is Voltage-gated inwardly rectifying potassium channel KCNH2 (Homo sapiens) (UniProt Q12809). The experiment in a line: Human Ether-a-go-go-Related Gene (hERG) channel small molecule antagonists: fluorescence cell-based qHTS assay (AID 1671200).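 Also: hERG-expressing U2OS cells given a thallium stimulus after FluxOR II dye loading.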 Particulars: hERG-U2OS cells, FluxOR thallium flux fluorescence; series mostly up to 76.8 µM; activity change, negative = inhibition: at the top concentration. Put shortly:
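Quantitative HTS in hERG-U2OS cells: thallium entry through the channel reports activity, read as continuous 480/540 nm fluorescence over 2 min after stimulus addition.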
With `CN1C(=O)CCS(=O)(=O)C1c1ccc(Cl)cc1` (configuration not stated), the Potency entry was “inactive”. Turning to `Oc1ccc(Cl)cc1`, the Potency result was “inactive”. As for `COc1cc(-c2ccc(N)c(OC)c2)ccc1N`, the Potency result was “inactive”. As to `CC(C)c1cccc(C(C)C)c1O`, the Potency entry is “inactive”. On to `C=CC(=O)OCC(CC)CCCC` (configuration not stated), for which the Potency entry is “inactive”.

Regarding `CCOc1ccc(N)cc1`, the Potency result is “inactive”. In the case of `CNC(=O)O/N=C/C(C)(C)SC`, the Potency result was “inactive”. `FC(F)(F)c1ccc(Cl)cc1`: the Potency result is “inactive”. With `O=P1(NCCCl)OCCCN1CCCl` (configuration not stated), the Potency result was “inactive”.

Take `COc1nc(NC(C)C)nc(NC(C)C)n1`: the Potency result is “inactive”.

Consider `Nc1ncc([N+](=O)[O-])s1`, for which the Potency entry is “inactive”. The same measure, in the same setting: the entry for `CC12CC1(C)C(=O)N(c1cc(Cl)cc(Cl)c1)C2=O` (configuration not stated) is “inactive”. The same measure, in the same setting: the entry for `Sc1ccccc1` is “inactive”; for `Cc1ccc(O)c(C)c1` it is “inactive”. Same read-out and setting: the result for `Cl[C@H]1OCCO[C@@H]1Cl` reads “inactive”; that for `Cc1ccc(N)cc1`, “inactive”; that for `Nc1ccc(N)cc1`, “inactive”.

As for `ClC(Cl)c1ccccc1`, the Potency entry was “inactive”. Still for that read-out and setting: the result for `CSc1nnc(C(C)(C)C)c(=O)n1N` reads “inactive”.

Another assay concerns the target Cytochrome P450 3A4 (Homo sapiens) (UniProt P08684). The assay can be described thus: Cytochrome P450 Family 3 Subfamily A Member 4 (CYP3A4) small molecule antagonists: luciferase reporter qHTS assay (AID 1671201). Also: potency is read from the fitted curve at half-maximal effect. The settings on record: P450-Glo CYP3A4 enzyme, luciferin luminescence, 1 h; series mostly up to 115 µM; activity change, negative = inhibition: at the top concentration. In a few lines: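 Inhibition of CYP3A4 is measured as loss of light: the enzyme converts a proluciferin substrate to luciferin, detected luminescently. Reaction ran 1 h at room temperature with NADPH regeneration after a 10 min compound preincubation.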
Regarding `CN1C(=O)CCS(=O)(=O)C1c1ccc(Cl)cc1` (configuration not stated), the Potency entry was “inactive”.

`Cc1ccccc1N`: the Potency entry is “inactive and 28.8 µM (active) and 28.3 µM (active)”.

Regarding `CNc1cnn(-c2cccc(C(F)(F)F)c2)c(=O)c1Cl`, the Potency was 34.3 µM (active). For `Cc1cccc(N)c1C`, the Potency is 36.9 µM (active).

As to `CCOc1ccc(N)cc1`, the Potency entry was “inactive”. Still for that read-out and setting: the entry for `O=[N+]([O-])c1ccc(Cl)c(Cl)c1` is “inactive”; for `CNC(=O)O/N=C/C(C)(C)SC` it is “inactive”; for `OCC(O)CCl` (configuration not stated) it is “inactive”. Turning to `FC(F)(F)c1ccc(Cl)cc1`, the Potency result was “inactive”. Same read-out and setting: the result for `CCCCCCCCCCCCCCCCCC(=O)O` reads “inactive”; that for `COc1nc(NC(C)C)nc(NC(C)C)n1`, “inactive”. On the same count and under the same terms, the result for `CCCCC(CC)C(=O)Cl` (configuration not stated) reads “inactive”. Same read-out and setting: the figure for `CCOP(=S)(OCC)Oc1ccc([N+](=O)[O-])cc1` is 2.27 µM (active) and 2.75 µM (active); for `Nc1ncc([N+](=O)[O-])s1` it is “inactive”. For `CC12CC1(C)C(=O)N(c1cc(Cl)cc(Cl)c1)C2=O` (configuration not stated), the “activity change, negative = inhibition” value was 9.19% (inactive). As for `Sc1ccccc1`, the Potency entry is “inactive”. For `Cc1ccc(O)c(C)c1`, the Potency result is “inactive”. With `CNC(=O)O/N=C/C(C)(C)S(C)(=O)=O`, the Potency entry was “inactive”.

On to `O=[N+]([O-])c1ccc(Cl)cc1`, for which the Potency result was “inactive”. Still for that read-out and setting: the result for `Cl[C@H]1OCCO[C@@H]1Cl` reads “inactive”. Regarding `Cc1ccc(N)cc1`, the “activity change, negative = inhibition” value is -0.455% (inactive).

Turning to `ClC(Cl)c1ccccc1`, the Potency entry was “inactive”. On to `CSc1nnc(C(C)(C)C)c(=O)n1N`, for which the Potency result is “inactive”.

These data come from PubChem BioAssay (Tox21).
